From PubChem
Shown are actives, neighbours in structure and some others; about 19% of the full set was active somewhere.
Chronic BCR inh: blocks chronic active B-cell receptor signaling. 0.05% of 340,000 active. ABC-DLBCL IkBa-CBG/CBR reporter, luminescence ratio, 4 h. Potency, µM (highest dose often 46.1 µM), usual class: inhibitors. AID 493014; active = well fitted inhibition curve with a large enough effect in the signal ratio, with a control signal flat, not every such curve was filed as active; inconclusive = small, poorly fitted or top-dose-only effect, or effect the other way, or a change in a side signal; the % refers to the signal ratio
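TMD8 ABC-DLBCL cells carrying doxycycline-inducible green luciferase fused to IkappaBalpha plus unfused red luciferase were exposed to compounds (up to 46 uM) for 4 hrs at 37C. Activity came from the overlap-corrected green/red luminescence ratio.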
SW480 rereplic: inducers of DNA re-replication in SW480 colon cancer cells; 1.8% of 340,000 active; SW480 DNA re-replication, Hoechst DNA content imaging, 48 h; AID 624297; Potency, µM (doses to about 46.1 µM), usual class: activators; note: nearly all actives have a fitted effect of over 55% in size
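Quantitative HTS format with DMSO vehicle controls; 48 hr drug incubation at 37 C, then 40 min Hoechst staining and scanning imager measurement at 405 nm excitation.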
IL1B secr inh: inflammasome signaling inhibition, IL-1 beta readout | activity change, % at 57.5 µM | THP-1 LPS/ATP IL-1B secretion, AlphaLISA, 16 h; stronger effect = lower value | 4.7% of 360,000 active; in the data active = activity change below about -50%; inconclusive = mostly about -30% to -49%
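THP-1 cells pretreated 1 hr with compounds (up to 57.5 uM final), then stimulated with LPS (250 ng/mL final) plus ATP (1.25 mM final); secreted IL-1B measured by AlphaLISA after 16 hr, decreased signal indicating inhibition.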
TDP1 cell noCPT: qHTS for Inhibitors of human tyrosyl-DNA phosphodiesterase 1 (TDP1): qHTS in cells in absence of CPT; DT40 Tdp1-/- hTDP1 cells, no CPT, ATP luminescence, 48 h; Potency, µM (top dose mostly 46.2 µM), hits mostly inhibitors; 15% of 420,000 active; AID 686978, 2013; note: nearly all actives have a fitted effect of over 55% in size
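Camptothecin absent (DMSO only). Human TDP1-complemented DT40 knockout cells, 400 cells/well, 37 °C for minimum 48 hr; ATP measured via CellTiter-Glo, 30 min dark incubation, luminescence.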
MCF10A rerep: DNA re-replication induction in MCF 10a cells; MCF 10A DNA re-replication, Hoechst nuclear intensity, 48 h; Potency, µM (doses to about 46.1 µM), actives largely listed as activators; 2.9% of 350,000 active; AID 624296; note: nearly all actives have a fitted effect of over 50% in size
TDP1 cell CPT: growth inhibition of DT40 Tdp1-/-;hTDP1 cells with camptothecin (screen for TDP1 inhibitors); chicken DT40 Tdp1-/-;hTDP1 cells + 20 nM CPT, ATP luminescence, 48 h; Potency, µM (highest dose often 46.2 µM), usual class: inhibitors; 12% of 420,000 active; AID 686979; note: nearly all actives have a fitted effect of over 55% in size
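Chicken DT40 Tdp1-/- cells complemented with human TDP1, 400 cells/well, exposed to compounds plus 20 nM camptothecin for at least 48 h at 37 C; viability read as ATP content by CellTiter-Glo luminescence.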
Numbers stand for hits; n = inactive; u = inconclusive; x = no result given; [ ] = dose if it differs, or a comment. Unless noted, calls come from the whole dose curve; as a rule, active = well fitted curve in the direction sought with a large enough effect; inconclusive = small, poorly fitted or top-dose-only effect, or another doubt; inactive = no such curve, though single readings can be large; an effect the other way counts as inactive or inconclusive.

SMILES	Chronic BCR inh	SW480 rereplic	IL1B secr inh	TDP1 cell noCPT	MCF10A rerep	TDP1 cell CPT
CN(C(=O)c1ccc(NC(=O)Cc2cccc(NC(=O)C3CCCN(C(=O)C4CCC4)C3)c2)cc1)C1CC1 (configuration not stated)	x	n	n	u	n	n
COC(=O)[C@@]12C[C@@H](CC(=O)NCc3ccc(OC)c(OC)c3)C(=O)N(Cc3ccc4c(c3)OCO4)C1=CCC(C)(C)C2	x	x	n	26µM	x	15µM
CN1CCN(CC(=O)N2c3ccccc3C(C)(c3ccccc3)CC2(C)C)CC1 (configuration not stated)	n	21µM	n	18µM	u	16µM
COCCNC(=O)c1ccc2c3n(nc2c1)-c1ccc(C)cc1CO3	u	n[9.22 µM]	u	u	n	u
COc1ccc(-c2nc(NC(=O)c3ccc(OCC(=O)N4CCOCC4)c(OC)c3)sc2C)cc1	n	n	n	18.4µM	n	23.1µM
COc1ccc(OC)c(S(=O)(=O)N2CCC(C(=O)NCc3ccccn3)CC2)c1	n	n	n	n	n	n
Cc1cccc(CN2CCN(C3CN(Cc4cn(Cc5cccc(C(F)(F)F)c5)nn4)S(=O)(=O)C3)CC2)c1 (configuration not stated)	x	x	n	20.6µM	x	u
CC1(c2ccc3c(c2)OCCO3)NC(=O)N(CC(=O)Nc2ccccc2SCC#N)C1=O (configuration not stated)	u	n	n	n	n	n
CCOc1cccc2cc(C(=O)NCc3ccc(C)cc3)c(=N)oc12	n	n	u	4.1µM	n	u
O=C(OCc1cc(=O)n2nc(-c3cccs3)sc2n1)c1ccc(Cl)cc1	x	x	x	n	x	n
O=C(Cn1c(=O)n(-c2cccc(Cl)c2)c(=O)c2sc3ccccc3c21)NC1CCCCC1	x	x	x	u	x	23µM
COCCN(Cc1ccc(C)cc1)C(=O)[C@H]1O[C@@H](n2cnc3c(N)ncnc32)[C@H](O)[C@@H]1O	x	x	n	n	x	n
O=C(Cc1c(F)cccc1Cl)OCC(=O)N1CCN(c2ccccc2)CC1	n	n	n	u	n	18µM
O=C(C(=O)N1CCN(c2ccccc2F)CC1)c1cn(CC(=O)N2CCCC2)c2ccccc12	x	x	n	n	x	n
CC1=CC(=O)C=CC1=Nc1ccc(N(C)C)cc1	x	x	-121	0.92µM	x	1µM
CC(=O)C1=NN(c2ccccc2)C2(S1)S/C(=C\c1ccccc1)C(=O)N2c1ccccc1 (configuration not stated)	u	5.2µM	n	u	u	u
COC(=O)[C@@H]1[C@H]2SC(C)(C)[C@H](C(=O)OC)N2C(=O)N1Cc1cc2ccccc2n1S(=O)(=O)c1ccccc1	x	x	x	13µM	x	u
O=C(CN1CCN(Cc2ccccc2)CC1)Nc1ccc2c(c1)CCC2	u	n	-86	u	n	n
Cc1ccc(C(=O)Nc2ncccc2C)cc1S(=O)(=O)N1CCCCC1	n	n	n	n	n	n
CCOC(=O)Nc1ccc2c(COC(=O)C(NS(=O)(=O)c3ccc(Cl)cc3)C(C)O)cc(=O)oc2c1 (configuration not stated)	n	n	n	u	n	u
COc1cccc(/C=C2/C(=O)NN(c3ccc(F)cc3)C2=O)c1	n	n	n	n	u	u
O=C(Nc1ccncc1)c1ccc(Br)cc1	n	n	n	5.2µM	n	u
Cc1ccc(-c2csc(/C=C3/SC(C)C(=O)N3CC(=O)Nc3ccccc3F)n2)cc1 (configuration not stated)	x	u	n	u	21µM	n
CCc1sc(Nc2ccc(Cl)cc2)nc1-c1cc2cccc(OC)c2oc1=O	u	x	x	21µM	x	u
CC1(CCC(=O)N2CCCC(Nc3ccc(F)cc3)C2)CC1 (configuration not stated)	n	n	n	n	n	n
SMILES	Chronic BCR inh	SW480 rereplic	IL1B secr inh	TDP1 cell noCPT	MCF10A rerep	TDP1 cell CPT
C=CCN1C=C2C(=O)C(C)(OC(=O)c3cnc4ccccc4n3)C(=O)C=C2C=C1/C=C/COC (configuration not stated)	x	n	n	16µM	u	u
COc1cccc(Oc2nc(-c3ccncc3)nc3ccccc23)c1	n	n[9.22 µM]	u	u	18.4µM	14.6µM
COC(=O)Cc1c(C)c2ccc(OC3CCCCC3=O)cc2oc1=O (configuration not stated)	n	n	n	n	n	n
CCCCNC(=O)CSc1nc2ccc(Nc3nc(N4CCOCC4)nc(N4CCOCC4)n3)cc2s1	u	n	n	9.2µM	u	18µM
Nc1nnnn1/N=C/c1cc(Cl)ccc1O	n	n	n	n	n	n
CC(C)COC(=O)N1CCN(S(=O)(=O)c2ccc3c(c2)CCC3)CC1	n	n	n	u	n	u
CNc1nc(-c2ccccc2)c2sccc2n1	x	x	n	u	x	u
Cc1cc(Cl)ccc1NC(=S)NCc1ccc(S(N)(=O)=O)cc1	n	n	n	n	n	u
CC(=O)Nc1cccc(-c2cc(C)c3cc4c(cc3n2)OCO4)c1	u	n	-50.9	u	n	n
O=c1cc(CN(Cc2ccccc2)Cc2ccccc2)c2c(ccc3ccccc32)o1	x	x	n	u	x	29µM
O=C(Cc1ccccc1)N/N=C/c1cc(Br)cc(Br)c1O	n	4.11µM	n	u	7.31µM	u
CCn1nc(C)cc1C(=O)NCC1Cc2cccc(-c3cccnc3)c2O1 (configuration not stated)	x	x	x	u	x	n[9.04 µM]
O=[N+]([O-])c1cc([N+](=O)[O-])c(Oc2cncc(Cl)c2)cc1NC1CCCCCCC1	n	n	n	15µM	n	23µM
COc1ccc(C2=C(N3CCN(c4cc(Cl)ccc4C)CC3)c3ccccc3C2=O)cc1	x	x	x	u	x	21µM
Cc1ccc(NC2=C(NC(=O)c3ccccc3)C(=O)c3ccccc3C2=O)cc1Cl	n	u	u	21µM	n	8.2µM
